Laboratory results: PubChem BioAssay (EPA / NIEHS)
Results filed as inconclusive are left out. The source made the active and inactive calls. How the source made its calls: active means hit-call score of the fitted dose curve at least 0.9, where 1 is the maximum; inconclusive means response in the unintended direction; inactive means score below 0.9.

Read-out: Broad substrate specificity ATP-binding cassette transporter ABCG2 (Homo sapiens) (UniProt Q9UNQ0)
Assay: CLD_ABCG2_48hr: CellzDirect (CLD) Gene Expression Assay for ABC Transporter (ABCG2) at 48 hours (AID 2283704);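 on AC50: potency for induction of ABCG2 mRNA above the DMSO baseline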
Procedure: CLD_48hr is a cell-based, multiplexed-readout assay that uses hepatocyte, a human liver primary cell, with measurements taken at 48 hours after chemical dosing in a 96-well plate.CLD_ABCG2_48hr is one of 16 assay component(s) measured or calculated from the CLD_48hr assay. It is designed to make measurements of mRNA induction, a form of inducible reporter, as detected with chemiluminescence signals by Quantitative Nuclease Protection Assay (qNPA) technology.Data from the assay component CLD_ABCG2_48hr was analyzed at the endpoint, CLD_ABCG2_48hr, in the positive analysis fitting direction relative to DMSO as the negative control and baseline of activity. Using a type of inducible reporter, gain-of-signal activity can be used to understand changes in the reporter gene as they relate to the gene ABCG2. Furthermore, this assay endpoint can be referred to as a primary readout. To generalize the intended target to other relatable targets, this assay endpoint is annotated to the transporter intended target family, where subfamily is ABC transporter.
Human hepatocyte cultures were treated daily for two consecutive days with fresh dosing solutions containing appropriate concentrations of the 320 ToxCast chemicals (chemical identities were blinded to CellzDirect and other ToxCast collaborators), vehicle control (0.2% DMSO), and positive control inducers as summarized in Table 1. Due to the large number of treatment groups and chemicals examined, the ToxCast chemicals were divided into two groups (spanning two independent cultures of hepatocytes from separate donor preparations (Hu778: ToxCast plates 1 and 2; Hu776: ToxCast plates 3 and 4). Each preparation of human hepatocyte cultures was treated with respective vehicle control, medium only control, set of six positive controls/reference chemicals for the five hepatic receptor pathways, and a subset of eight of the ToxCast chemicals (indoxacarb, pyrithiobac-sodium, norflurazon, cyhalofop-butyl, methomyl, thiram, acetochlor, and propiconazole). These replicate data, coupled with internal replicates designed within the blinded ToxCast chemical library, provided additional data to evaluate interindividual differences between hepatocyte preparations and their potential impact on chemical profiles.Cell morphology and integrity were evaluated using phase-contrast microscopy as an indicator of hepatocyte cell health (Tyson & Green, 1987). Cultures for each treatment group (i.e., media, vehicle [0.2% DMSO], positive control inducers [multiple concentrations], and the ToxCast chemicals [multiple concentrations]) were observed and cell morphology was assessed relative to vehicle control cultures at each harvest time point (0, 6, 24, or 48 h). […] Images were evaluated at the conclusion of the study to assess changes in cell integrity and account for the effects of chemical exposure on uncharacteristic changes in concentration-dependent gene expression profiles. The results from these determinations of apparent cytotoxicity were annotated (yes/no) alongside the corresponding qNPA data for reference.At the conclusion of each treatment period, hepatocyte cultures (96-well) were washed with 1 volume of HBSS, lysed by addition of 25 ul ArrayPlate lysis buffer (HTG, Tucson, AZ), and 70 ul/well of Denaturation Oil, denatured by incubation at 95C for 10 min, and frozen at approximately -70C until analysis by nuclease protection assay (qNPA) (Roberts et al., 2007). For qNPA analysis, cell lysates were thawed at 50C for approximately 30 min, qNPA probes were added, and samples were incubated at 95C for 10 min to begin the detection process by denaturing the target RNA, dissociating the duplexes and secondary structure hybridization. At the conclusion of the hybridization period, S1 nuclease reagent was added to each sample to digest all nonprotected nucleotides at 50C for 60-90 min. […]

Broad substrate specificity ATP-binding cassette transporter ABCG2 (Homo sapiens), sequence (Q9UNQ0 whole entry, looked up): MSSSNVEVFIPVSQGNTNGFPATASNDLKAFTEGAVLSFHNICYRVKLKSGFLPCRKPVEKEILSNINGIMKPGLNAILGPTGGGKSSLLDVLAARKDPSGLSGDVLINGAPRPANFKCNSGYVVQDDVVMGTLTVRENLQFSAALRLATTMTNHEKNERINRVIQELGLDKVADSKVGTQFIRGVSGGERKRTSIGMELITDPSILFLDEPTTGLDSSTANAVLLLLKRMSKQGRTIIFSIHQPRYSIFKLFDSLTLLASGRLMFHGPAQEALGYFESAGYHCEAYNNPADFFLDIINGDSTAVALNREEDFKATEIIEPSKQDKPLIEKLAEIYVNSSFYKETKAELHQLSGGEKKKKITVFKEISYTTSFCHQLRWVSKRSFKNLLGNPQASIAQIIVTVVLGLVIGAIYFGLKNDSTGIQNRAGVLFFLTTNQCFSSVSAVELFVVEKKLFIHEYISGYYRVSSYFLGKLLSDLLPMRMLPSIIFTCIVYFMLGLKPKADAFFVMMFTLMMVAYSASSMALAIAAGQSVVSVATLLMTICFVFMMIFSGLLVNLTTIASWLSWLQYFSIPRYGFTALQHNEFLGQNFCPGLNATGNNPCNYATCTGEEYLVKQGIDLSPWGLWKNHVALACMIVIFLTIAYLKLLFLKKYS

SMILES	outcome	AC50
COc1cc(OC)nc(Sc2cccc(Cl)c2C(=O)O)n1	inactive	–
CCc1cccc(CC)c1N(COC)C(=O)CCl	inactive	–
CCCCOC(=O)[C@@H](C)Oc1ccc(Oc2ccc(C#N)cc2F)cc1	inactive	–
S=C1NCCN1	inactive	–
COc1ccc(C(=CC(=O)N2CCOCC2)c2ccc(Cl)cc2)cc1OC	–	32 µM (active)
CNC(=O)ON=C(SC)C(=O)N(C)C	inactive	–
CCCCN(CC)c1c([N+](=O)[O-])cc(C(F)(F)F)cc1[N+](=O)[O-]	inactive	–
CSC1=N[C@@](C)(c2ccccc2)C(=O)N1Nc1ccccc1	inactive	–
O=c1ccc(=O)[nH][nH]1	inactive	–
COP(=O)(NC(C)=O)SC (stereo not given)	inactive	–
CCCOCC(=Nc1ccc(Cl)cc1C(F)(F)F)n1ccnc1	–	20 µM (active)
CC1=NNC(=O)N(/N=C/c2cccnc2)C1	inactive	–
Cc1ccn2nc(S(=O)(=O)Nc3c(F)cccc3F)nc2n1	inactive	–
CCc1cccc(C)c1N(C(=O)CCl)C(C)COC (stereo not given)	inactive	–
C[Si](Cn1cncn1)(c1ccc(F)cc1)c1ccc(F)cc1	–	31.6 µM (active)
FC(F)C(F)(F)OCC(Cn1cncn1)c1ccc(Cl)cc1Cl (stereo not given)	inactive	–
CC[C@H](C)[C@H]1O[C@]2(C=C[C@@H]1C)C[C@@H]1C[C@@H](C/C=C(\C)[C@@H](O[C@H]3C[C@H](OC)[C@@H](O[C@H]4C[C@H](OC)[C@@H](NC)[C@H](C)O4)[C@H](C)O3)[C@@H](C)/C=C/C=C3\CO[C@@H]4[C@H](O)C(C)=C[C@@H](C(=O)O1)[C@]34O)O2	inactive	–
CCOC(=O)CC(SP(=O)(OC)OC)C(=O)OCC (stereo not given)	inactive	–
N#CSCSC#N	inactive	–
CC(C)=CC1C(C(=O)OCN2C(=O)C3=C(CCCC3)C2=O)C1(C)C (stereo not given)	inactive	–

SMILES	outcome	AC50
CN(C)C(=O)Nc1cccc(C(F)(F)F)c1	inactive	–
CON=C(C(=O)OC)c1ccccc1CON=C(C)c1cccc(C(F)(F)F)c1	inactive	–
CC(C1CC1)C(O)(Cn1cncn1)c1ccc(Cl)cc1 (stereo not given)	inactive	–
CCCCOC(=O)c1ccccc1C(=O)O	inactive	–
COP(=O)(OC)C(O)C(Cl)(Cl)Cl (stereo not given)	inactive	–
CCCOc1nn(C(=O)NS(=O)(=O)c2ccccc2C(=O)OC)c(=O)n1C	inactive	–
CCOP(=S)(Oc1cnc(C(C)(C)C)nc1)OC(C)C (stereo not given)	inactive	–
CCCCSP(=O)(SCCCC)SCCCC	–	33.5 µM (active)
CCCSP(=O)(OCC)SCCC	inactive	–
CCOP(=S)(OCC)OC(Cl)C(Cl)(Cl)Cl (stereo not given)	inactive	–
CC(COc1ccc(Oc2ccccc2)cc1)Oc1ccccn1 (stereo not given)	inactive	–
CN1COCN(Cc2cnc(Cl)s2)C1=N[N+](=O)[O-]	inactive	–
CCOP(=O)(SC(C)CC)N1CCSC1=O (stereo not given)	inactive	–
CCOP(=S)(OCC)Oc1ccc2c(C)c(Cl)c(=O)oc2c1	inactive	–
C=C(C)[C@H]1Cc2c(ccc3c2O[C@@H]2COc4cc(OC)c(OC)cc4[C@@H]2C3=O)O1	–	0.309 µM (active)
CC(Oc1cccc(Cl)c1)C(=O)O (stereo not given)	inactive	–
CCc1cnc(C2=NC(C)(C(C)C)C(=O)N2)c(C(=O)O)c1 (stereo not given)	inactive	–
CC1(C(=O)Nc2ccc(O)c(Cl)c2Cl)CCCCC1	inactive	–
CCOP(=O)(OCC)Oc1cc(C)nc(C(C)C)n1	inactive	–
C#CCC1=C(C)C(OC(=O)C2C(C=C(C)C)C2(C)C)CC1=O (stereo not given)	inactive	–
